# RE007 growth inh: qHTS Assay for Inhibitors of the HIV-1 protein Vpr; actives 0.21% (n = 360,000); Potency, µM (series often up to 92.2 µM), inactives show at the top dose activity change, negative = less growth, actives largely listed as inhibitors; S. pombe RE007 Vpr strain, BacTiter-Glo ATP luminescence, 24 h; active = well fitted falling curve with a large enough effect; inconclusive = small, poorly fitted or top-dose-only effect; inactive = no such curve, though single readings can be large or run the other way; note: % is set by controls: 0 for no effect and ±100 for the full control effect; nearly all actives have a fitted effect of over 50% in size
#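 Fission yeast strain RE007, carrying one chromosomally integrated HIV-1 vpr copy, was seeded at OD 0.01 in PMG+AL medium with 23 nL pinned compound. After 24 h at 30 °C and 99% humidity, viability was read by BacTiter-Glo luminescence.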
# TbPYK inhibitor: qHTS of Trypanosoma Brucei Inhibitors. actives 0.12% (n = 410,000). Potency, µM (titrated, usually from 76.8 µM), for inactives: top-dose activity, negative = inhibition, usual class: inhibitors. TbPYK enzyme, Kinase-Glo Plus ATP luminescence, 45 min. AID 624173, 2012; note: % is set by controls: 0 for no effect and ±100 for the full control effect; nearly all actives have a fitted effect of over 50% in size
#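 ADP (130 uM final) triggers the TbPYK reaction after compound addition; incubation is 45 min at room temperature. Kinase-Glo Plus is then added and luminescence imaged. Normalized data are fitted to concentration-effect curves.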
# LmPK inhibitor: qHTS Assay for Inhibitors of Leishmania Mexicana Pyruvate Kinase (LmPK). Q27686. purified LmPK, Kinase-Glo ATP luminescence, 1 h. Potency, µM (series often up to 57.5 µM), without a hit: top-dose activity change, negative = inhibition, usual class: inhibitors. actives 0.37% (n = 290,000); note: % is set by controls: 0 for no effect and ±100 for the full control effect
#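 Purified LmPK (0.1 nM) converted ADP (0.1 mM) to ATP with PEP (0.5 mM) in imidazole buffer pH 7.2 with KCl and MgCl2, 1 h at room temperature. ATP was read by Kinase-Glo luminescence; data normalized to uninhibited and no-enzyme controls.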
# NS1 inh: qHTS Assay for Inhibitors of Influenza NS1 Protein Function; AID 2326, 2010; actives 0.4% (n = 270,000); Potency, µM (top dose mostly 46.1 µM), for inactives: top-dose activity, positive = more growth; calls by dose curve; note: actives are rising curves; nearly all actives have a fitted effect of over 50% in size
#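 Read-out: OD600 growth recovery of NS1-expressing budding yeast. Cells grown overnight at 30C in -URA glucose medium, washed, resuspended and diluted 1:100 in 2% galactose assay medium, pH 6.0. Same strain lacking NS1 served as positive control.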
# Giardia FBPA inh-1: qHTS Assay for Inhibitors of Fructose-1,6-bisphosphate Aldolase from Giardia Lamblia | purified Giardia FBPA | Potency, µM (series often up to 59.6 µM), for the others: top-dose activity, negative = inhibition, actives largely listed as inhibitors | actives 0.71% (n = 290,000); note: % is set by controls: 0 for no effect and ±100 for the full control effect; nearly all actives have a fitted effect of over 55% in size
# Target sequence (A8B2U2 whole entry, looked up): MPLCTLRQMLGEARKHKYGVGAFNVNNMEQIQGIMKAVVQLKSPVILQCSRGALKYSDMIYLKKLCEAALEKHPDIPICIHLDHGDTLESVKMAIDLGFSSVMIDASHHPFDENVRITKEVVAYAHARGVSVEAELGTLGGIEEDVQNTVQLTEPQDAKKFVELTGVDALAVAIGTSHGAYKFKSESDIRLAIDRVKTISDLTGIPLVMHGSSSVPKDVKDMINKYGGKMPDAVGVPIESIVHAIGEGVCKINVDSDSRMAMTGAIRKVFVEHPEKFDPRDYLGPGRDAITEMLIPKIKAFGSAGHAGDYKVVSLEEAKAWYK
#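 40 nM FBPA preincubated 10 min at RT with compound (up to 57.5 uM final), then substrate plus GAPDH/TPI/NAD/arsenate coupling and diaphorase/resazurin added. Fluorescence read after 20 min at RT, 525/598 nm.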
# Sm TGR inh: qHTS Assay for the Inhibitors of Schistosoma Mansoni Peroxiredoxins | actives 3% (n = 360,000) | Schistosoma mansoni thioredoxin glutathione reductase (TGR), Q962Y6 | Potency, µM (highest dose often 114 µM), inactives show at the top dose activity change, negative = inhibition, actives largely listed as inhibitors | purified TGR, DTNB reduction, TNB absorbance 405 nm; note: % is set by controls: 0 for no effect and ±100 for the full control effect; nearly all actives have a fitted effect of over 60% in size
#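 Kinetic colorimetric format: TGR-catalysed, NADPH-driven DTNB reduction monitored via TNB absorbance. Enzyme dispensed at 20 nM; compound exposure 15 min at room temperature before reaction start.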
# Giardia growth: qHTS Assay for Inhibitors of Fructose-1,6-bisphosphate Aldolase from Giardia Lamblia: Giardia lamblia growth inhibition; Potency, µM (highest dose often 57.5 µM), inactives show top-dose activity change, negative = inhibition, hits mostly inhibitors; actives 5% (n = 1,500); shares compounds with Giardia FBPA inh-1; AID 2785, 2010; Giardia lamblia trophozoite growth inhibition;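 note: trophozoites exposed to compound for 48 h at 37 °C; % is set by controls: 0 for no effect and ±100 for the full control effect; nearly all actives have a fitted effect of over 70% in size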
# Mammal cell tox: qHTS Assay for Inhibitors of Fructose-1,6-bisphosphate Aldolase from Giardia Lamblia: Mammalian cellular toxicity; shares compounds with Giardia FBPA inh-1; mammalian cell viability counter-screen, qHTS; Potency, µM (highest dose often 57.5 µM), for inactives: at the highest dose viability change, negative = toxicity, actives largely listed as inhibitors; actives 4% (n = 1,500); AID 2786, 2010;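 note: Chinese hamster ovary cells used as mammalian cytotoxicity surrogate; viability measured as cellular ATP by luminescence; compound exposure lasted 48 h before reading; % is set by controls: 0 for no effect and ±100 for the full control effect; nearly all actives have a fitted effect of over 60% in size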
# Giardia FBPA inh-2: qHTS Assay for Inhibitors of Fructose-1,6-bisphosphate Aldolase from Giardia Lamblia: Primary screen confirmation | shares compounds with Giardia FBPA inh-1 | purified Giardia aldolase enzyme activity, qHTS | Potency, µM (series often up to 57.5 µM), for inactives: at the top dose activity change, negative = inhibition, hits mostly inhibitors | actives 5% (n = 1,500) | AID 2787, 2010; note: % is set by controls: 0 for no effect and ±100 for the full control effect; nearly all actives have a fitted effect of over 45% in size
# Rabbit FBPA inh: qHTS Assay for Inhibitors of Fructose-1,6-bisphosphate Aldolase from Giardia Lamblia: Rabbit FBPA Selectivity; shares compounds with Giardia FBPA inh-1; Rabbit muscle FBPA enzyme inhibition, selectivity counter-screen; Potency, µM (titrated, usually from 57.5 µM), inactives show top-dose activity, negative = inhibition, usual class: inhibitors; actives 4% (n = 1,500); AID 2794, 2010; note: % is set by controls: 0 for no effect and ±100 for the full control effect; nearly all actives have a fitted effect of over 60% in size
# Target sequence (P00883 whole entry, looked up): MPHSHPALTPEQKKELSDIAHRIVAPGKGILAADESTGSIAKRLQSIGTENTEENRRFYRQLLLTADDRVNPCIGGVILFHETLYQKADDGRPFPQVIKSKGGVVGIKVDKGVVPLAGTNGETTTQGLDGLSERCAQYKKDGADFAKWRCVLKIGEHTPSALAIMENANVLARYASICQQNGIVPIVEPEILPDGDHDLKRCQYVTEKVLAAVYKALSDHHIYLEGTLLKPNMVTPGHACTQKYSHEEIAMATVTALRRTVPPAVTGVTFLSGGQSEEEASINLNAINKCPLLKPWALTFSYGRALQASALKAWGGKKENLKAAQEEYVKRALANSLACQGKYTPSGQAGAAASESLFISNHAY
# GAPDH counter: qHTS Assay for Inhibitors of Fructose-1,6-bisphosphate Aldolase from Giardia Lamblia: Coupling assay counterscreen confirmation; shares compounds with Giardia FBPA inh-1; GAPDH coupling enzyme counterscreen, biochemical, qHTS; Potency, µM (titrated, usually from 57.5 µM), for the others: at the highest dose activity change, negative = inhibition, hits mostly inhibitors; actives 6% (n = 1,500); note: % is set by controls: 0 for no effect and ±100 for the full control effect; nearly all actives have a fitted effect of over 55% in size
# Numbers without * were called inactive; ? = inconclusive; nt = no result shown; [ ] = remark or other dose. Compounds with a hit are over-represented: about 3.5% of the library has one in this group of screens. Unless noted, calls come from the whole dose curve; as a rule, active = well fitted curve in the direction sought with a large enough effect; inconclusive = small, poorly fitted or top-dose-only effect, or another doubt; inactive = no such curve, though single readings can be large; an effect the other way counts as inactive or inconclusive. Potency is the fitted concentration of half-maximal effect.
SMILES,RE007 growth inh,TbPYK inhibitor,LmPK inhibitor,NS1 inh,Giardia FBPA inh-1,Sm TGR inh,Giardia growth,Mammal cell tox,Giardia FBPA inh-2,Rabbit FBPA inh,GAPDH counter
CCOc1ccccc1NC(=O)CN1C(=O)CC(c2ccco2)Sc2ccccc21 (stereo not drawn),nt,-2%,nt,nt,nt,-18%,nt,nt,nt,nt,nt
Cc1ccc(/C=C2\NC(=S)NC2=O)cc1[N+](=O)[O-],3%,-14%,-3%,nt,6%,1%,nt,nt,nt,nt,nt
O=C1CC(N2CCN(Cc3ccccc3)CC2)C(=O)N1c1ccccc1 (stereo not drawn),-5%,3%,2%,2%,5%,?,nt,nt,nt,nt,nt
Cc1ccc(NS(=O)(=O)c2cnc(N)nc2)c(C)c1,nt,-5%,nt,nt,nt,0%,nt,nt,nt,nt,nt
O=C1CC(N2CCN(c3ccccc3F)CC2)C(=O)N1c1ccc(F)cc1 (stereo not drawn),-10%,-1%,nt,nt,nt,nt,nt,nt,nt,nt,nt
COc1cccc(N2CC(NC(=O)COc3ccc4ccccc4c3)CC2=O)c1 (stereo not drawn),nt,1%,nt,nt,nt,-1%,nt,nt,nt,nt,nt
CNC(=O)NC(=O)COC(=O)c1cccc(S(=O)(=O)N2CC3(C)CC2CC(C)(C)C3)c1 (stereo not drawn),10%,2%,nt,nt,nt,-3%,nt,nt,nt,nt,nt
COc1ccc(NC(=O)c2ccc3c(c2)NC(=O)CS3)cc1S(=O)(=O)Nc1ccc(Br)cc1,0%,-1%,0%,11%,-27%,nt,nt,nt,nt,nt,nt
Cc1nn(-c2ccccc2)c(C)c1/C=N/Nc1nc2ccccc2[nH]1,-18%,-9%,?,?,20µM*,-6%,14µM*,25µM*,8%,0%,-16%
COc1ccc(CCn2c(NN=C3CCCCC3)nc3c2c(=O)[nH]c(=O)n3C)cc1,10%,-3%,-7%,2%,4.5µM*,?,-5%[10.4 µM],-1%,5.6µM*,?,7.9µM*
O=C(NCCO)c1cc2ccccc2cc1O,-12%,-2%,-1%,-8%,2µM*,0%,-11%[38.3 µM],-1%,?,?,?
[N-]=C=C1C(=O)NC(=O)C([n+]2ccc(-c3ccncc3)cc2)C1c1ccccc1C(F)(F)F (stereo not drawn),-1%,-19%,-1%,2%,14µM*,?,9%[38.3 µM],?,?,?,6.5µM*
COc1ccccc1Cn1c(SCC(=O)C(C)(C)C)nc2ccccc2c1=O,nt,-1%,nt,nt,nt,19%,nt,nt,nt,nt,nt
O=c1nc(N/N=C/c2c[nH]c3ccccc23)cn[nH]1,0%,-6%,-22%,-8%,18µM*,15%,3%,2%,-2%,0%,2%
O=C(O)c1cc(-c2ccc3ccccc3n2)nc2ccccc12,-2%,-6%,-1%,-38%,?,4%,nt,nt,nt,nt,nt
CCOc1cccc2sc(N(Cc3cccnc3)C(=O)c3ccc(C#N)cc3)nc12,nt,9%[15.4 µM],nt,nt,nt,3%,nt,nt,nt,nt,nt
COc1ccc(NC(=S)N(CCCN2CCOCC2)C(C)c2cc3cccc(OC)c3o2)cc1 (stereo not drawn),10%,-6%,1%,nt,11µM*,2%,?,0%,-2%,2%,5%
O=C(NC(=S)Nc1ccc2oc(=O)ccc2c1)c1cccc(Cl)c1,-1%,0%,1%,2%,10µM*,-19%,20µM*,11%,-1%,11%,6%
CN1C(=O)/C(=C/C=C/c2ccco2)C(=O)NC1=S,-2%,-10%,10%,9%,16µM*,?,28%,-5%,-20%,6%,23%
CCN(CC)c1ccc(N=Nc2ccc(S(=O)(=O)N(C)C)cc2)c(S(=O)(=O)NCC[n+]2ccccc2)c1,nt,1%,nt,nt,nt,nt,nt,nt,nt,nt,nt
CC1(C)C(=O)NC2=C1C(=O)C(=O)c1ccccc12,nt,nt,nt,nt,0.16µM*,nt,16µM*,20µM*,1.1µM*,0.89µM*,1.3µM*
COc1cc(CNn2cn[nH]c2=S)ccc1OCC(=O)NC(C)(C)C,12%,?,1%,21%,10µM*,-2%,?,-1%,3%,-1%,13%
O=C(CCCCCNC(=S)Nc1ccc(Cl)cc1)C[N+](=O)[O-],5%,-13%,-3%,-1%,0%,-23%,nt,nt,nt,nt,nt
COc1cc(CN2CCN(S(=O)(=O)c3ccc(NC(C)=O)cc3)CC2)cc(OC)c1O,-12%,0%,-2%,-9%,?,?,nt,nt,nt,nt,nt
COC1=C(OC)C(=O)c2ccccc2C1=O,nt,nt,nt,-20%,-18%,nt,nt,nt,nt,nt,nt
Cc1ccc(C=C2C(Cl)=C(Cl)C(Cl)=C2Cl)cc1,-21%,-15%,-2%,8%,16µM*,0.63µM*,-10%[10.4 µM],9%,2%,9%,15%
Cc1ccc(C(=O)Nc2nnc(S(=O)(=O)N3CCOCC3)s2)cc1,6%,0%,-4%,-8%,18µM*,-25%,?,1%,?,?,25µM*
C=CCn1c(SCC(=O)NCc2ccco2)nc2ccccc2c1=O,23%,-1%,3%,1%,6%,-18%,nt,nt,nt,nt,nt
COC(=O)Cc1[nH]n(-c2nc3ccccc3s2)c(=O)c1C(C)=Nc1ccc(Cl)cc1,?,-14%,-22%,14%,16µM*,-9%,?,-24%,3%,18%,13%
O=C(CNCc1ccccn1)Nc1cc(C(F)(F)F)ccc1N1CCOCC1,?,-9%,-6%,-6%,16µM*,-2%,?,1%,6%,6%,9%

# Bioassay records deposited in PubChem by National Center for Advancing Translational Sciences (NCATS).
